Shown are actives, neighbours in structure and some others; about 2.8% of the full set was active somewhere.
HIF-2a block: blocks HIF-2a reporter activity | 786-0 RCC cells HIF-2a reporter, luciferase luminescence, overnight | 360,000 compounds, 0.72% hits | inhibition, % at 18.8 µM;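 active = inhibition of the luminescence signal of 40% or more relative to plate controls, in a single-dose primary screen at 18.75 µM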
KKLEB cytotox: counter-screen for CF NF-kB inhibitors: cytotoxicity; KKLEB CF airway cells viability, ATPlite luminescence, overnight; active compounds read low; cells stimulated with P. aeruginosa culture filtrate; AID 602141; 360,000 compounds, 0.36% hits; activity change (cytotoxicity), % at 5 µM;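 active = corrected activity change at or below -50% at 5 µM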
Peg3 promoter: reduces Peg3 promoter-driven luciferase expression in HeLa; HeLa PEG-Prom luciferase reporter, luminescence, overnight; 360,000 compounds, 1.7% hits; inhibition, % at 20 µM; AID 588405;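 active = inhibition of at least 50% at 20 µM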
CF NFkB block: inhibitors of cystic fibrosis induced NF-kB. KKLEB NF-kB-GFP reporter, PAF-induced, GFP fluorescence overnight. inhibition, % at 5 µM. 360,000 compounds, 0.86% hits. AID 588850;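 active = at least 50% inhibition at 5 µM, scaled per plate between neutral and stimulator controls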;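 also: PAF is a Pseudomonas aeruginosa culture filtrate used as stimulus; plate controls were PAF-stimulated DMSO wells for no effect and unstimulated DMSO wells for full effect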
Shn3 3UTR inh: reduces Shn3 3'UTR luciferase signal in osteoblasts. inhibition, % at 12.5 µM. 360,000 compounds, 0.52% hits. AID 588674. Clone20 osteoblast Shn3 3'UTR firefly luciferase, 24 h;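 active = mean inhibition of at least 75% with every replicate also reaching 75%; inconclusive = mean inhibition at least 75% but some replicate below; inactive = mean inhibition below 75%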;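 also: 0% = median of neutral control wells and 100% = pilot-screen positive control compound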
MITF TRPM1 inh: MITF TRPM1 promoter inhibition in SK-MEL-5 cells | inhibition, % at 12.5 µM | 330,000 compounds, 0.83% hits | SK-MEL-5 TRPM1 promoter luciferase, 24 h | AID 488899;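 active = mean inhibition across replicates of 60% or more, whatever share of single replicates reaches that level; inconclusive = some that reach 60%, reason not given; inactive = mean inhibition across replicates below 60%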
The depositor's hits bear a star; ? = inconclusive; nt = no result shown.

SMILES | HIF-2a block | KKLEB cytotox | Peg3 promoter | CF NFkB block | Shn3 3UTR inh | MITF TRPM1 inh
Cc1cc(C)c(C(=O)c2ccccc2C(=O)O)c(C)c1 | 0.8 | -6.8 | -1.8 | -9.6 | 27.2 | nt
Cc1ccc(NC(=O)CCC(=O)N2CCC(C)CC2)c([N+](=O)[O-])c1 | 10.4 | 0.5 | 6.0 | 11.4 | 8.0 | 4.6
CC1CC2C3CCC4=CC(=O)C=CC4(C)C3(F)C(O)CC2(C)C1(O)C(=O)CO (stereo not given) | 25.2 | 49.2 | 5.2 | 77.4* | nt | 5.2
CN(C)CCCN(C(=O)c1ccc(S(=O)(=O)N(C)C)cc1)c1nc2cc3c(cc2s1)OCO3 | -16.0 | -15.5 | -12.0 | -28.3 | 11.4 | 12.6
C[C@H](CO)N1C[C@H](C)[C@@H](CN(C)C(=O)NC2CCCCC2)Oc2ccc(NC(=O)C3CC3)cc2C1=O | 11.2 | 17.8 | 2.6 | -15.9 | -0.5 | 2.0
Cc1ccccc1C=Nc1ccccc1C(N)=O | 21.6 | -18.3 | 13.2 | 31.2 | -3.5 | 17.9
Oc1ccc(Cl)cc1Sc1cc(Cl)ccc1O | 9.8 | 10.2 | 71.3* | 63.4* | -7.4 | 15.9
NNC(=O)Cc1cccc2ccc(Cl)cc12 | 3.5 | -5.6 | -15.7 | -0.5 | 4.4 | nt
CCc1ccn2cc(-c3cc(-c4ccccc4)no3)nc2c1 | 63.9* | -51.9* | 73.3* | -27.1 | 29.8 | 77.7*
COC1=CC(=O)C(OC)=C(OC)C1=O | 14.2 | 14.2 | 62.6* | 58.5* | 69.6 | 0.8
Cc1ccccc1N1C(=O)c2cccc([N+](=O)[O-])c2C1=O | 13.5 | -0.1 | 6.9 | -1.9 | 0.5 | -14.9
CCC(ONc1ccccc1C(F)(F)F)(C(=O)NN(C)C)c1ccccc1 (stereo not given) | 12.3 | 2.7 | 7.1 | -12.7 | 3.7 | -8.2
OCCN1CCN(Cc2cc(Cl)c3cccnc3c2O)CC1 | 6.8 | 8.8 | 16.6 | -20.0 | 16.4 | 8.4
COc1ccc(-n2nc3c(N4CCC(C(=O)NCC(C)c5ccccc5)CC4)nnc(C)c3c2C)cc1 (stereo not given) | 11.3 | -4.5 | 74.6* | 12.7 | ? | 68.2*
CON(C)C(=O)CC1(CN(Cc2ccccc2)C(=O)OC(C)(C)C)CCCCC1 | 7.1 | -4.7 | 10.5 | 10.3 | 20.3 | 21.1
CC(NCC(O)COc1ccc2ccccc2c1)c1ccccc1 (stereo not given) | 3.1 | 1.7 | 65.9* | 0.0 | 23.5 | 3.5
CN(C(=O)COC(=O)c1ccc(-c2ccc(O)cc2)cc1)C1CCS(=O)(=O)C1 (stereo not given) | -9.6 | 13.0 | -17.3 | -9.8 | -4.6 | -1.7
CCC(=O)OCC(=O)C1(OC(=O)CC)[C@H](C)C[C@H]2[C@H]3[C@H]([C@@H](O)C[C@@]21C)[C@@]1(C)C=CC(=O)C=C1C[C@H]3Cl (stereo not given in full) | 28.1 | 31.7 | -9.2 | 69.0* | 36.5 | -14.3
CN(C)CCOCCOc1ccc(Cl)cc1C(C)(C)C | 10.9 | -22.1 | 18.5 | 11.4 | 14.4 | -2.2
COc1cc(C(=O)Nc2nc(-c3ccc(Cl)cc3)c(C)s2)ccc1OCC(=O)Nc1ccc(F)cc1 | -3.1 | -58.4* | 34.8 | 47.5 | 57.4 | 47.7
O=C(Oc1ccc(Cl)c2cccnc12)N1CCOCC1 | 5.3 | -1.1 | -0.3 | 2.6 | -1.0 | -0.7
CC(C)(C)c1ccc(/C=N/N2C(=O)CSC2=S)cc1 | 57.0* | -1.6 | 17.0 | -8.7 | 3.0 | 10.3
CN1CCc2cc3c(c4c2[C@H]1[C@H](O)c1ccccc1-4)OCO3 | 31.9 | 8.1 | 65.5* | -348.9 | -44.7 | 5.3
COc1cc(C2C3=C(COC3=O)Oc3cc4c(cc32)OCO4)ccc1O (stereo not given) | 13.3 | 3.3 | 2.9 | 14.8 | 9.3 | 7.2
COc1ccc2nc3cc(Cl)ccc3c(Nc3cc(C(C)C)c(O)cc3C)c2c1 | -3.7 | -56.2* | 104.9* | 38.0 | 17.4 | 9.6
SMILES | HIF-2a block | KKLEB cytotox | Peg3 promoter | CF NFkB block | Shn3 3UTR inh | MITF TRPM1 inh
NC(=O)CC(NC(=O)c1ccc(Br)cc1)c1ccc(N2CCCCCC2)c([N+](=O)[O-])c1 (stereo not given) | -13.0 | -10.7 | 7.4 | 13.2 | 89.5* | -30.5
OCCOCCN1CCN(C2=Nc3ccccc3Sc3ccccc32)CC1 | -17.3 | -1.1 | -15.1 | 34.2 | -1.9 | 1.0
CCOC(=O)c1cnc2c(c(C)nn2-c2ccc(C)cc2)c1Cl | 6.1 | -3.1 | 101.3* | 22.6 | -26.1 | 21.2
Cc1ccc(Cl)cc1N1CCN(C(=O)C2CCN(S(=O)(=O)c3c(C)nn(C)c3C)CC2)CC1 | 9.4 | -12.7 | 50.6* | 12.1 | 32.1 | -3.6
N#C/C(=N\Nc1ccccc1)C(N)=S | -6.7 | -5.2 | 5.8 | 17.6 | nt | 13.4
CCOC(=O)N1CCN(C(=O)c2ccc(Cn3c(=S)[nH]c4cc5c(cc4c3=O)OCO5)cc2)CC1 | 7.7 | 18.2 | 8.4 | 2.7 | 8.2 | 62.7*
COc1ccccc1NS(=O)(=O)c1cccc(C(=O)N/N=C(\C)c2ccc3c(c2)OCCO3)c1 | -51.9 | 2.5 | -23.1 | -3.9 | 2.8 | 9.0
CCN1C(=O)[C@@H]2[C@@H](c3ccc(-c4ccc(OC)cc4)cc3)N3CCC[C@@]3(C(=O)OC)[C@@H]2C1=O | 7.0 | 12.5 | 3.6 | -9.6 | 10.4 | 0.0
COc1cc([N+](=O)[O-])ccc1NC(=S)NNC(=O)CCC(=O)Nc1ccccc1Cl | 4.0 | -3.3 | 16.3 | -4.8 | 7.1 | -2.4
Cc1cccc(NC(=O)Nc2cccc(C#N)c2)n1 | -306.7 | 6.2 | -82.1 | 15.8 | -89.0 | -41.2
CCc1cc(C(=O)O)c(NC(=O)C(c2ccccc2)c2ccccc2)s1 | 15.0 | -66.1* | 14.6 | -1.5 | -9.8 | 4.6
O=C(Nc1nc(-c2ccccn2)cs1)c1cccc(S(=O)(=O)N2CCOCC2)c1 | 15.1 | 1.6 | 49.4 | -9.7 | 87.7* | 41.0
CCn1c(CNC(=O)c2cccnc2)cc2ccccc21 | 17.9 | 5.2 | 74.1* | -0.8 | 19.0 | 5.3
O=[N+]([O-])c1c(NCCCO)cc(Sc2nc3ccccc3s2)c2nonc12 | 34.6 | 13.3 | 100.7* | -20.4 | 90.2* | 69.8*
Oc1ccc(C=NNc2ccccn2)c(O)c1 | -175.1 | -18.2 | -80.5 | 13.0 | 86.1* | 1.6
Cc1cc(C(=O)N/N=C/c2cc(N=Nc3ccccc3)ccc2O)n[nH]1 | -132.4 | -18.2 | -25.5 | 39.8 | 86.7* | 41.5
CCNS(=O)(=O)c1ccc(CCC(=O)Nc2cc(Cl)ccc2Oc2ccccc2)cc1 | 23.9 | -14.1 | 63.3* | 14.7 | 57.9 | 25.0
COc1cccc(/C=N/NC(=O)C(=O)N/N=C/c2cccc(OC)c2O)c1O | 5.8 | -11.2 | 16.6 | 12.3 | 58.4 | 3.5
COc1ccc(/C(C)=N/NC(=O)c2cccc(S(=O)(=O)N3CCCC3)c2)c(O)c1 | 5.5 | -14.6 | 45.2 | -2.9 | 88.5* | 73.3*

Compound activity (PubChem BioAssay)
